This note sets out measurements from PubChem BioAssay (NCATS).

Where “and” joins values, the source holds several entries; their conditions need not be identical. Equal entries are not always repeated. A number with no mark means an inactive call. Inconclusive results are not listed. Calls of active or inactive are those of the source. Unless noted, calls come from the whole dose curve; as a rule, active = well fitted curve in the direction sought with a large enough effect; inconclusive = small, poorly fitted or top-dose-only effect, or another doubt; inactive = no such curve, though single readings can be large; an effect the other way counts as inactive or inconclusive.

Assay [1] in a line: Cell Viability - BJ (AID 421; calls by dose curve;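 note: potency is the fitted concentration of half-maximal effect; cells exposed to compound for 40 hours at 37 °C before readout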). The conditions noted are these: BJ fibroblast viability, qHTS. The essentials:
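Quantitative HTS: ATP depletion in BJ cells after 40 hr compound exposure in complete culture medium, detected with CellTiter-Glo; AC50 from standard Hill fits.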

A short description of assay [2]: Cell Viability - HepG2 (AID 433; calls by dose curve;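 note: potency is the fitted concentration of half-maximal effect; potency for ATP loss meaning cytotoxicity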). The conditions noted are these: qHTS. The essentials:
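HepG2 cells, 1500 per well, treated 40 hr at 37 °C in complete medium; viability from intracellular ATP by CellTiter-Glo luminescence. Normalized to DMSO and 100 uM tamoxifen; AC50 from Hill fit of qHTS concentration-response.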
(In general: In qHTS, concentration-response curves come from the screen itself.)

Assay [3] is described as follows: Cell Viability - Renal Proximal Tubule (AID 545). Note: nearly all actives have a fitted effect of over 40% in size. Note: potency is the fitted concentration of half-maximal effect. To be noted: renal proximal tubule cells viability, primary cells of rat origin; activity change, negative = cytotoxicity: at 91.7 µM (top of the series). In outline: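 Rat renal proximal tubule primary cells, 1000/well, exposed to compounds for 40 hr at 37 °C in complete medium; cellular ATP read by CellTiter-Glo luminescence. AC50 from concentration-response fitted with standard Hill equation.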

Assay [4] can be described thus: Cellular Toxicity (caspase-3) Jurkat (AID 655).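 Note: cells exposed to compound for 16 h at 37 °C before reading.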 Note: potency is the fitted concentration of half-maximal effect. The conditions noted are these: Jurkat caspase-3 activation, luminescence; caspase-3 activation: at 92.2 µM (top of the series), DMSO = 0%, tamoxifen = 100%. In outline:
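Jurkat cells (5000/well) in complete medium exposed 16 h at 37 C; caspase-3/7 activity read by Caspase-Glo luminescence after 20 min at room temperature. Normalized to DMSO and 100 uM tamoxifen; AC50 from Hill fits.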

Assay [5] in a line: MultiTox-Fluor Cytotoxicity Assay - LYMP1-001 - Dead Cells (AID 946). Note: potency is the fitted concentration of half-maximal effect. To be noted: LYMP1-001 lymphoblastoid cells, dead-cell protease fluorescence; series mostly up to 92.2 µM. In outline: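 In this qHTS, 15 uM tetraoctylammonium bromide defined 100% and DMSO defined basal activity. Lymphoblastoid cells (LYMP1-001, 2500 per well) received compound for 16 hr at 37 C before a fluorogenic dead-cell substrate readout at 485/520 nm.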

A short description of assay [6]: Cell Viability - LYMP1-002 - Assay at 16 hr (AID 948).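 For activity change, negative = cytotoxicity: 0% = DMSO alone and full effect = 92 µM tetraoctylammonium bromide.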 Note: potency is the fitted concentration of half-maximal effect. The conditions noted are these: LYMP1-002 lymphoblastoid cell viability; series mostly up to 92.2 µM. In outline:
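LYMP1-002 human lymphoblastoid cells, 2500/well, were treated with compounds for 16 hr at 37 C in complete medium. Viability was read as intracellular ATP by CellTiter-Glo luminescence, and AC50 was derived from a Hill fit to concentration-response data.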

Assay [7] in a line: MultiTox-Fluor Cytotoxicity Assay - LYMP1-002 - Live Cells (AID 955).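 Note: cells exposed to compound for 16 hours; % is set by controls: 0 for no effect and ±100 for the full control effect.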 The conditions noted are these: LYMP1-002 lymphoblastoid live-cell protease fluorescence viability; series mostly up to 46.1 µM. In outline:
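After 16 h compound exposure at 37 C, live LYMP1-002 lymphoblastoid cells (2500/well) were quantified by cleavage of cell-permeant GF-AFC substrate, read at 405/510 nm after 60 min. Concentration-response fitted with Hill equation for AC50.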

Assay [8] can be described thus: MultiTox-Fluor Cytotoxicity Assay - LYMP1-003 - Dead Cells (AID 961). Note: nearly all actives have a fitted effect of over 70% in size. Note: potency is the fitted concentration of half-maximal effect. The conditions noted are these: LYMP1-003 lymphoblastoid cells, dead-cell protease fluorescence; series mostly up to 92.2 µM. The essentials: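 Acute toxicity is scored as increased dead-cell protease activity in human lymphoblastoid LYMP1-003 cells after 16 h compound exposure in complete culture medium. Activity is normalized to DMSO basal and 15 uM tetraoctylammonium bromide as full response.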

A short description of assay [9]: Cell Viability - LYMP2-004 (AID 966).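 For activity change, negative = cytotoxicity: plate controls were DMSO only for no effect and tetraoctylammonium bromide control for full effect.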 Note: nearly all actives have a fitted effect of over 65% in size. Note: potency is the fitted concentration of half-maximal effect. The conditions noted are these: LYMP2-004 lymphoblastoid cell viability, qHTS; series mostly up to 92.2 µM. The essentials: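 AC50 values come from Hill modelling of concentration-dependent loss of intracellular ATP, measured by CellTiter-Glo luminescence. Human LYMP2-004 lymphoblastoid cells (2500/well) were exposed to compound for 24 h at 37 C.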

A short description of assay [10]: Cell Viability - LYMP2-011 (AID 969). Note: nearly all actives have a fitted effect of over 60% in size. Note: potency is the fitted concentration of half-maximal effect. To be noted: LYMP2-011 lymphoblastoid cells viability; series mostly up to 92.2 µM. In outline: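 Cytotoxicity qHTS with ATP content as read-out: lymphoblastoid cells (2500/well) exposed to compound for 24 h at 37 C, then luciferase luminescence measured. Concentration-response data fitted with the standard Hill equation to give AC50.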

A short description of assay [11]: Cell Viability - LYMP2-017 (AID 972). For activity change, negative = cytotoxicity: % is set by controls: 0 for no effect and ±100 for the full control effect. Note: nearly all actives have a fitted effect of over 55% in size. Note: potency is the fitted concentration of half-maximal effect. The conditions noted are these: LYMP2-017 lymphoblastoid cell viability; series mostly up to 92.2 µM. The essentials:
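CellTiter-Glo luminescence (cellular ATP, 30 min RT) measured cytotoxicity after 24 hr compound treatment at 37 C. Cells were a human lymphoblastoid line, LYMP2-017, plated at 2500/well and incubated 5 hr first; concentration-response fitted with Hill equation for AC50.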

Assay [12] is described as follows: Cell Viability - LYMP2-007 (AID 979).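 For activity change, negative = cytotoxicity: 0% = DMSO only and the negative end = 92 µM tetraoctylammonium bromide.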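 Note: cells exposed to compound for 24 h before reading; nearly all actives have a fitted effect of over 60% in size.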 Note: potency is the fitted concentration of half-maximal effect. The conditions noted are these: LYMP2-007 lymphoblastoid cell viability; series mostly up to 92.2 µM. The essentials: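 AC50 values come from Hill-equation fits of luminescent intracellular ATP (CellTiter-Glo, 30 min, room temperature) following 24 h compound exposure at 37 C. Cells: LYMP2-007 lymphoblastoid line, 2500 per well, in complete culture medium.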

Assay [13] is described as follows: Cell Viability - LYMP2-014 (AID 983).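 For activity change, negative = cytotoxicity: plate controls were DMSO only for no effect and 92 µM tetraoctylammonium bromide for full effect.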 Note: nearly all actives have a fitted effect of over 50% in size. Note: potency is the fitted concentration of half-maximal effect. The conditions noted are these: LYMP2-014 lymphoblastoid cells, viability qHTS; series mostly up to 92.2 µM. In outline: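 Intracellular ATP loss, read by luciferase luminescence, measures acute cytotoxicity after 24 h compound exposure of lymphoblastoid LYMP2-014 cells (2500/well, 37 C). Concentration-response data fitted to the Hill equation for AC50.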

Assay [14] in a line: Cell Viability - LYMP2-016 (AID 984). Note: % is set by controls: 0 for no effect and ±100 for the full control effect; nearly all actives have a fitted effect of over 55% in size. To be noted: LYMP2-016 lymphoblastoid cell viability, qHTS; series mostly up to 92.2 µM. In outline:
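Human lymphoblastoid LYMP2-016 cells, 2500 per well, treated with compounds for 24 h at 37 C. Viability read as intracellular ATP by CellTiter-Glo luminescence after 30 min at room temperature; AC50 from Hill fits of concentration-response.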

A short description of assay [15]: Cell Viability - LYMP2-018 (AID 985).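 For activity change, negative = cytotoxicity: plate controls were DMSO only for no effect and tetraoctylammonium bromide at 92 µM for full effect.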 Note: nearly all actives have a fitted effect of over 50% in size. Note: potency is the fitted concentration of half-maximal effect. The conditions noted are these: LYMP2-018 lymphoblastoid cells, viability (qHTS); series mostly up to 92.2 µM. In outline: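 Viability read as CellTiter-Glo luminescence (cellular ATP) after 24 hr compound exposure at 37 C of 2500 LYMP2-018 lymphoblastoid cells/well, pre-plated 5 hr. Hill-equation modelling gave AC50.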
Assay [16] can be described thus: Cell Viability - LYMP2-020 (AID 986). Note: nearly all actives have a fitted effect of over 55% in size. Note: potency is the fitted concentration of half-maximal effect. The conditions noted are these: series mostly up to 92.2 µM. In outline: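 Cytotoxicity in qHTS format: luminescent ATP readout from CellTiter-Glo after 24 h compound exposure at 37 C in complete medium. LYMP2-020 lymphoblastoid cells were seeded at 2500/well; concentration-response data fitted to the Hill equation for AC50.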

Assay [17] can be described thus: Cell Viability - LYMP2-022 (AID 987). Note: nearly all actives have a fitted effect of over 55% in size. Note: potency is the fitted concentration of half-maximal effect. To be noted: LYMP2-022 lymphoblastoid cell viability; series mostly up to 92.2 µM. The essentials:
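Cytotoxicity read as decreased cellular ATP (CellTiter-Glo luminescence, 30 min room temperature) after 24 hours compound exposure of 2500 lymphoblastoid LYMP2-022 cells/well at 37 C. Concentration-response data fitted with standard Hill equation for AC50.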

Assay [18] can be described thus: Cell Viability - LYMP1-002 - Assay at 24 hr (AID 993). For activity change, negative = cytotoxicity: % is set by controls: 0 for no effect and ±100 for the full control effect. Note: potency is the fitted concentration of half-maximal effect. To be noted: LYMP1-002 lymphoblastoid cells viability; series mostly up to 92.2 µM. In outline:
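qHTS cytotoxicity at 24 h: CellTiter-Glo ATP luminescence in lymphoblastoid line LYMP1-002 incubated with compound at 37 °C. Concentration-response modeled with the Hill equation for AC50; tetraoctylammonium bromide served as positive control.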

The nature of assay [19]: qHTS assay for environmental chemicals that activate the Aryl hydrocarbon Receptor (AhR) signaling pathway (AID 651777). Note: % of control where 0% means no effect; nearly all actives have a fitted effect of over 15% in size. The conditions noted are these: 1A2-DRE human hepatoma cells, luciferase, 24 h; activation: hits give high values. In outline: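 Concentration–response screening used 1,200 1A2-DRE cells per well, 24 hr compound exposure (37 C, 5% CO2), and One-Glo luminescence as the AhR-driven CYP1A2 reporter signal.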

Assay [20] addresses Nuclear receptor subfamily 1 group I member 2 (Rattus norvegicus) (UniProt Q9R1A7). Description: qHTS assay for small molecule activators of the rat pregnane X receptor (rPXR) signaling pathway (AID 651751; call rule not given here; note: 0% is about no effect). To be noted: rPXR reporter cells, luciferase (One-Glo), 24 h.

Chain of Nuclear receptor subfamily 1 group I member 2 (Rattus norvegicus) (Q9R1A7 whole entry, looked up): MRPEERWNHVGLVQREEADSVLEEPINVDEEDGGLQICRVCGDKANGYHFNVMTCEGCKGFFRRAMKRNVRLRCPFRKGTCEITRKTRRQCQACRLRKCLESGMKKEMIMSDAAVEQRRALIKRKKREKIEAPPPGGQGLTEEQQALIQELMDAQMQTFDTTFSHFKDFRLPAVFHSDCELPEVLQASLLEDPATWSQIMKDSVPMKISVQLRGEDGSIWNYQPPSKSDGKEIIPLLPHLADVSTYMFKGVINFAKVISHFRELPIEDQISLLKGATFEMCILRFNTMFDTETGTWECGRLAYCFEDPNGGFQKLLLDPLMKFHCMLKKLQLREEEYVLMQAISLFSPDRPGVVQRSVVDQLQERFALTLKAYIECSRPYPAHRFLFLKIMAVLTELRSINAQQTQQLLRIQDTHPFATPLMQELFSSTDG

In the case of `c1c[nH]cn1`, the Potency in assay [1] and in assay [2] was over 92 µM in each case. In addition, the Potency entry in [3], in assay [4], in assay [5], in assay [6], in assay [8] and in assay [9] was “inactive” each time. The Potency entry in assay [10], in assay [11], in [12], in [13], in assay [14] and in assay [15] was “inactive” in each case. The Potency entry in assay [16], in assay [17] and in [18] was “inactive” in each case. Besides, in assay [7], the compound was called inactive. The activation in assay [19] was -1.48%. In addition, in assay [20], the max response was -3.01%.

`Cc1ccc(S(N)(=O)=O)cc1`: the Potency in assay [1] and in assay [2] was over 92 µM each time. For the same compound, the Potency entry in assay [3], in [4], in assay [5], in [6], in assay [8] and in assay [9] was “inactive” in each case. Also, the Potency result in assay [10], in assay [11], in [12], in assay [13], in assay [14] and in assay [15] was “inactive” in each case. Also, the Potency result in [16], in assay [17] and in [18] was “inactive” in each case. The outcome in assay [7] was inactive. Also, the activation in assay [19] is -0.842%. Further, the max response in assay [20] was -1.87% and 3.62%.

`c1cc2c3c(c1)ccc1cccc(c13)C2`: the Potency in assay [1] and in assay [2] was over 92 µM in each case. In addition, the Potency entry in assay [3], in assay [4], in assay [5], in assay [6], in assay [8] and in assay [9] was “inactive” each time. The Potency result in assay [10], in [11], in assay [13], in assay [14], in assay [15] and in [16] was “inactive” each time. Besides, the Potency result in assay [17] and in assay [18] was “inactive” each time. In addition, the compound was classed as inactive in assay [7]. Also, the activation in assay [19] was -0.581%. The max response in [20] is -0.774%.

For the compound `C=C1CC[C@H](O)C/C1=C/C=C1\CCC[C@]2(C)[C@@H]([C@H](C)CCCC(C)C)CC[C@@H]12`, the Potency in [1] was 61.2 µM (active); in assay [2], over 92 µM; in [4] it was 31.6 µM (active); in assay [5], 39.8 µM (active); in assay [6], 50.1 µM (active); in assay [8], 39.8 µM (active). Besides, the Potency was 39.8 µM (active) in [9]; 50.1 µM (active) in assay [10]; 50.1 µM (active) in assay [11]; 50.1 µM (active) in [12]; 50.1 µM (active) in assay [13]; 39.8 µM (active) in assay [15]. Moreover, the figures for the Potency in assay [16], in [17] and in assay [18] were 50.1 µM (active), 31.6 µM (active) and 50.1 µM (active), respectively. The activity change, negative = cytotoxicity in assay [3] was -97.9% (active). The activation in assay [19] is 5.81%. For the same compound, the max response in [20] was 7.46%.

In the case of `Brc1cc(Br)c(Oc2cc(Br)c(Br)cc2Br)cc1Br`, the Potency in assay [1] and in [2] was over 92 µM each time. Further, the Potency entry in [3], in assay [4], in [5], in assay [6], in assay [8] and in assay [9] was “inactive” in each case. Besides, the Potency entry in [10], in assay [11], in assay [12], in assay [13], in assay [14] and in [15] was “inactive” each time. Also, the Potency result in assay [16], in assay [17] and in assay [18] was “inactive” throughout. In addition, in [7], the compound was classed as inactive. The activation in [19] was -1.17%. Moreover, in [20], the max response is -2.15%.

With `O=C1c2ccccc2C(=O)C1(O)O`, the Potency in [2] was over 92 µM; in assay [3] it was 1.58 µM (active); in assay [4], 31.6 µM (active); in assay [9], 50.1 µM (active). For the same compound, the Potency result in assay [5], in assay [6], in assay [8], in assay [10], in [11] and in [12] was “inactive” throughout. Moreover, the Potency entry in assay [13], in [14], in assay [15], in assay [16] and in assay [18] was “inactive” each time. Besides, the call in assay [7] was inactive. Further, the activation in [19] was -0.0089%. Moreover, in assay [20], the max response was 1%.
